The structures appear in SMILES notation. Records with an inconclusive call do not appear. The source made the active and inactive calls. Calls come from the whole dose curve; as a rule, active = well fitted cell-killing curve with a large enough effect; inconclusive = small, poorly fitted or top-dose-only effect; inactive = flat fitted curve, though single readings scatter.
Potency is the fitted concentration of half-maximal effect.

The assay is described as follows: DAPI mCherry counterscreen qHTS for Zika virus inhibitors. Note: nearly all actives have a fitted effect of over 55% in size. The following applies: Vero cells, DAPI nuclear count cytotoxicity, imaging 48-72 h, infected with Zika reporter virus, MOI 1; series mostly up to 32.6 µM. The procedure, abridged:
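Imaging read-out after fixation and Hoechst nuclear staining: percent infection from mCherry-positive cells (above 3 SD of negative controls) and nuclear counts. Setup: Vero cells pre-plated overnight, compound added, infected with ZIKV-mCherry (MOI 1), 48-72 hrs, 37 degrees C.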
On the technique in general: Counterscreens check selectivity or assay interference.
As to `N#Cc1c(O)c2c(-c3ccc(-c4ccccc4O)cc3)csc2[nH]c1=O`, the Potency result is “inactive”. For `CCCCCCCCc1ccc(CCC(N)(CO)CO)cc1` the value was 10 µM (active). Take `CC[C@H](C)[C@H]1O[C@]2(CC[C@@H]1C)C[C@@H]1C[C@@H](C/C=C(\C)[C@@H](O[C@H]3C[C@H](OC)[C@@H](O[C@H]4C[C@H](OC)[C@@H](O)[C@H](C)O4)[C@H](C)O3)[C@@H](C)/C=C/C=C3\CO[C@@H]4[C@H](O)C(C)=C[C@@H](C(=O)O1)[C@]34O)O2`: the Potency is 8.91 µM (active). As for `CC(=O)Oc1cc2c(c(C)c1OC(C)=O)CC=C1[C@@]2(C)CC[C@@]2(C)[C@H]3C[C@](C)(C(=O)O)CC[C@]3(C)CC[C@]12C`, the Potency was 2.82 µM (active). Take `O=C(O)c1ccc(NC(=O)c2cn(-c3ccccc3)nc2-c2ccc(Br)cc2)cc1`: the Potency is 35.5 µM (active). For the compound `O=C(O)c1cc(-c2ccc(C(F)(F)F)cc2)nc2n[nH]c(-c3ccccc3)c12`, the Potency result was “inactive”. For `O=C(O)C1(Cc2cccc(Nc3nccs3)n2)CCC(Oc2cccc(Cl)c2F)CC1` (configuration not stated), the Potency was 17.8 µM (active). With `O=C(NCc1ccccc1Cl)c1ccc2c(O)c(S(=O)(=O)c3ccccc3)c(=O)[nH]c2c1`, the Potency result is “inactive”.

Turning to `C/C(=C\c1ccc(C(=O)O)cc1)c1ccc2c(c1)C(C)(C)CCC2(C)C`, the Potency was 20 µM (active). For `CCOC(=O)c1ccc(Nc2nc3ccccc3nc2NS(=O)(=O)c2ccc(Cl)cc2)cc1` the value was 7.94 µM (active); for `O=c1oc2ccccc2cc1-c1nnc(Nc2ccc(Cl)cc2Cl)s1`, “inactive”. For `CC1CCC(C(=O)N(c2cc(C#CC(C)(C)C)sc2C(=O)O)C2CCC(O)CC2)CC1` (configuration not stated), the Potency is 25.1 µM (active).

These data come from PubChem BioAssay AID1347156 (National Center for Advancing Translational Sciences (NCATS), 2019).
